From PubChem BioAssay
This excerpt belongs to a sample that is enriched for hits.
EZH2 inh = blocks human EZH2/PRC2 H3K27 methylation; Q15910; DELFIA TRF, 1 h; inhibition, % at 12.5 µM; 57,000 tested, 0.35% active;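 active = mean inhibition of replicates at least 50% and every single replicate also reaching 50%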;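 note: dimethyl H3K27 on biotinylated H3 21-44 peptide detected by antibody; plate controls were median neutral control wells for no effect and median positive control wells for full effect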
Target sequence (Q15910 whole entry, looked up): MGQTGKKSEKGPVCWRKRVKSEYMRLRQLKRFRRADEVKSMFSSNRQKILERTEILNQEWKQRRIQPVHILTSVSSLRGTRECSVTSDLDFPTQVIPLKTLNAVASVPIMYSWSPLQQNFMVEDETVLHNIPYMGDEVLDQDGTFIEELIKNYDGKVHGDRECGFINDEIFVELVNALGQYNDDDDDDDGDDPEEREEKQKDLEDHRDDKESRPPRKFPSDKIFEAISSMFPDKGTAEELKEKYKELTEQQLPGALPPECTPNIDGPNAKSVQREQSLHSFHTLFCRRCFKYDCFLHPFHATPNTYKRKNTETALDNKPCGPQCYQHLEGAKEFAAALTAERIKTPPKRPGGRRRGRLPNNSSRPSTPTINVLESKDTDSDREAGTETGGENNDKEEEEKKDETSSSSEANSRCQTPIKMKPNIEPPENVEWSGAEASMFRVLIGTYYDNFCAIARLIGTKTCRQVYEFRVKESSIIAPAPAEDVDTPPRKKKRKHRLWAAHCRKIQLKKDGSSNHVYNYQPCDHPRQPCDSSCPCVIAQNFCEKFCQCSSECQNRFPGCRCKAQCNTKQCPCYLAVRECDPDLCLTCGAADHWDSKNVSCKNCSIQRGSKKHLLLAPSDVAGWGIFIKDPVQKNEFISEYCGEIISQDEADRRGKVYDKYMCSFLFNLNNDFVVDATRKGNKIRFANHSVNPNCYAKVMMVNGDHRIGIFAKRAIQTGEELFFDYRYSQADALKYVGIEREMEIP
Starred values were filed as active, the others as inactive.

SMILES | EZH2 inh
COc1ccc(/C=N/NC(=O)c2ccccc2O)cc1Br | -8
Nc1c(S(=O)(=O)O)cc(Nc2ccc(Cl)cc2)c2c1C(=O)c1ccccc1C2=O | 68*
C[C@H](C[C@@H](O)[C@](C)(O)[C@H]1CC[C@@]2(O)C3=CC(=O)[C@@H]4C[C@@H](O)[C@@H](O)C[C@]4(C)C3CC[C@]12C)C(C)(C)O (some centres undefined) | -5
O=C(Nc1cccc2ccccc12)OCCn1ncc2ccccc2c1=O | -7
N#Cc1ccc(NC(=O)c2ccc(Br)o2)cc1 | -1
COc1cc(Cc2nnc(C(=O)NC(C)C)o2)cc(OC)c1OC | -6
COc1cccc(C(=O)OCc2nc3ccccc3s2)c1 | 53*
Cc1cc(-c2ccccc2)nc(SCC(=O)Nc2sc3c(c2C#N)CCCC3)n1 | -2
O=C1C(=O)N(Cc2ccco2)C(c2ccc(Cl)cc2)C1C(=O)c1cc2ccccc2o1 (centres undefined) | -34
C[C@H]1CN([C@@H](C)CO)C(=O)c2cc(NS(=O)(=O)c3cccs3)ccc2O[C@@H]1CN(C)Cc1ccc(-c2ccccc2)cc1 | 72*
c1coc(-c2nn3c(C4COc5ccccc5O4)nnc3s2)c1 (centres undefined) | -5
C[C@@H]1O[C@@H](OC[C@H]2O[C@@H](Oc3ccc(O)cc3)[C@H](O)[C@@H](OC(=O)c3ccc(O)cc3)[C@@H]2O)[C@H](O)[C@H](O)[C@H]1O | 38
O=C(Cn1c(=O)oc2ccccc21)Nc1sc2c(c1C(=O)O)CCCC2 | 19
CCOC(=O)c1c(NC(=O)c2ccc(C)c(S(=O)(=O)N3CCCCCC3)c2)sc(C)c1C | -6
C[C@H]1CN([C@@H](C)CO)S(=O)(=O)c2ccc(/C=C/c3ccccc3)cc2O[C@H]1CN(C)Cc1ccccc1 | 10
CCOc1ccc2nc(NCc3cc(OC)c(OC)cc3OC)sc2c1 | -13
C[C@H]1CN([C@@H](C)CO)S(=O)(=O)c2ccc(C3=CCCCC3)cc2O[C@H]1CN(C)Cc1cccc(C(=O)O)c1 | 17
C[C@H]1CN([C@@H](C)CO)C(=O)c2cc(NS(=O)(=O)c3cccs3)ccc2O[C@@H]1CN(C)Cc1ccccc1 | 3
CCOC(=O)Cc1nc(OCC(=O)c2ccc(F)cc2)cs1 | 3
CC(Sc1nc(-c2ccccc2)c(C#N)c(=O)[nH]1)C(=O)Nc1ccc(Cl)cc1 (centres undefined) | 46
C[C@H]1O[C@@H](O[C@H]2CC[C@@]3(C)C(CC[C@]4(C)C3CC=C3C5CC(C)(C)CC[C@]5(C(=O)O)CC[C@]34C(=O)O)C2(C)C)[C@H](O)[C@@H](O)[C@H]1O (some centres undefined) | 3
O=C(CCc1ccc(O)cc1)c1c(O)cc(O)cc1O[C@@H]1O[C@H](CO)[C@@H](O)[C@H](O)[C@H]1O | -4
Cc1ccc(NC(=O)CSc2nc(-c3ccccc3)cc(=O)[nH]2)cc1Cl | 14
C[C@@H]1CN([C@H](C)CO)C(=O)c2cc(NS(=O)(=O)c3cccs3)ccc2O[C@@H]1CN(C)Cc1ccccc1 | -6
COc1ccc(C)cc1S(=O)(=O)N1CCCC(C(=O)Nc2ccccc2)C1 (centres undefined) | 11
SMILES | EZH2 inh
CCOc1ccc2nc(NS(=O)(=O)c3ccc(C)c([N+](=O)[O-])c3)sc2c1 | 51*
CC(O)CCCc1cc(O)cc(O[C@@H]2O[C@H](CO)[C@@H](O)[C@H](O)[C@H]2O)c1 (some centres undefined) | 5
C/C=C/[C@H](CC(=O)N(CCO)Cc1ccccc1)[Si](C)(C)c1ccc(OC)cc1 | 58*
O=C(O)CCCC[C@@H]1SC[C@@H]2NC(=O)N[C@@H]21 | 99*
O=C(CSc1nc(-c2ccccc2)cc(=O)[nH]1)Nc1cccc(Cl)c1Cl | 47
COc1cccc(NC(=O)CSc2nc3ccccc3c(=O)n2-c2cccc(C(F)(F)F)c2)c1 | -12
COc1ccc(OC)c(C2C(C(=O)c3cccs3)C(=O)C(=O)N2Cc2cccnc2)c1 (centres undefined) | -1
N#Cc1c(NC(=O)CSc2n[nH]c(-c3ccc(Cl)cc3Cl)n2)sc2c1CCCC2 | 52*
CCn1c(SCC(=O)Nc2cccc(C(F)(F)F)c2)nnc1-c1ccco1 | -19
CCCCN(CCCC)c1ccc(/C=N/NC(=O)c2ccccc2O)cc1 | 19
COc1cc(C2OCC3(OC4OC(CO)C(O)C(O)C4O)C(c4ccc(O)c(OC)c4)OCC23)ccc1O (centres undefined) | -21
COc1ccccc1NC(=O)CSc1nc2ccccc2c(=O)n1-c1ccc(C)cc1 | -8
COc1ccc2c(c1)c(CC(=O)OCc1ccccn1)c(C)n2C(=O)c1ccc(Cl)cc1 | 56*
C/C=C/[C@H](CCn1cc(CCO)nn1)[Si](C)(C)c1ccc(OC)cc1 | 27
Cc1cc(Br)ccc1NC(=O)Cn1ccc([N+](=O)[O-])n1 | -9
Cc1ccccc1-c1nc(SCC(=O)Nc2sc3c(c2C#N)CCCC3)n[nH]1 | 55*
Cc1ccc(Cl)cc1NC(=O)C(C)NS(=O)(=O)c1ccc(Br)cc1 (centres undefined) | 2
C[C@@H]1CN([C@@H](C)CO)C(=O)c2cc(NS(=O)(=O)c3cccs3)ccc2O[C@@H]1CN(C)Cc1ccccc1 | 1
COc1ccc(-c2nn3c(Cn4cnc5ccccc54)nnc3s2)cc1OC | -1
C[C@@H]1O[C@@H](OCC2OC(OC3C(OC4C(Oc5c(-c6ccc(O)c(O)c6)oc6cc(O)cc(O)c6c5=O)OC(CO)C(O)C4O)OC(CO)C(O)C3O)C(O)C(O)C2O)[C@H](O)[C@H](O)[C@H]1O (some centres undefined) | 6
Cc1cc(Cl)cc(Br)c1OCCCSc1ncccn1 | 62*
NC(=O)[C@@H]1[C@H]2C(=O)O[C@H](c3ccccc3)[C@H](c3ccccc3)N2[C@H](c2ccccc2OCCO)[C@@]12C(=O)Nc1ccc(C#CCCO)cc12 | -38
Cc1cc2nc(-c3ccc(C)c(NC(=O)COc4ccc([N+](=O)[O-])cc4)c3)oc2cc1C | -3
CCCCn1cc(C2CC(=O)N(c3ccc(Br)cc3)C2=O)c2ccccc21 (centres undefined) | 35
COc1cccc(-c2nn(C)c3sc(C(=O)N4CCCCCC4)cc23)c1 | 16
SMILES | EZH2 inh
C[C@H]1CN([C@@H](C)CO)S(=O)(=O)c2ccc(C3=CCCCC3)cc2O[C@@H]1CN(C)Cc1cccc(C(=O)O)c1 | 44
COc1ccc(CCN2C(=O)C(C)SC2c2cccnc2)cc1 (centres undefined) | 2
COc1ccc(C2Oc3c(OC)cc(/C=C/COC4OC(CO)C(O)C(O)C4O)cc3C2CO)cc1OC (centres undefined) | -7
COC(=O)c1ccccc1NC(=O)C1=C(C)NC(=S)NC1c1cc(Cl)cc(OC)c1OC(C)C (centres undefined) | 11
O=C(Nc1ccc(OCc2nc3ccccc3s2)cc1)c1cccc(I)c1 | 20
CCOC(=O)c1c(NC(=O)CSc2nc3ccccc3c(=O)[nH]2)sc2c1CCCC2 | 76*
Cn1c(=O)c2[nH]c(-c3ccc(Cl)cc3)c(O)c2n(C)c1=O | 0
CC1CCc2c(sc3ncnc(NCCc4nc5ccccc5[nH]4)c23)C1 (centres undefined) | -42
Cc1cc(NC(=O)CSc2nc3ccccc3[nH]2)ccc1Br | 8
COc1cc(C2Oc3c(O)ccc([C@@H]4Oc5cc(O)cc(O)c5C(=O)[C@H]4O)c3C2CO)ccc1O (some centres undefined) | 17
Fc1ccccc1-c1nnc(SCc2ccc(Br)cc2)n1Cc1ccco1 | 79*
CC1(C)Cc2c(sc3c2c2ncnn2c2nnc(SCC(=O)NCc4ccccc4)n32)CO1 | -7
COc1cccc2c1C(=O)CC(c1ccccc1)O2 (centres undefined) | -11
N#C[C@@H](O[C@@H]1O[C@H](CO)[C@@H](O)[C@H](O)[C@H]1O[C@@H]1O[C@H](CO)[C@@H](O)[C@H](O)[C@H]1O)c1ccccc1 | -11
COc1ccc2c(c1)C(O)(CC(=O)c1ccc3ccccc3c1)C(=O)N2 (centres undefined) | -7
CN(C)CCCN1C(=O)C(=O)C(C(=O)c2ccco2)C1c1cccc([N+](=O)[O-])c1 (centres undefined) | 2
CCOC(=O)c1c(NC(=O)c2ccc(Cn3cc(Cl)cn3)o2)sc2c1CCCCC2 | 2
CC1OC(Oc2ccc(-c3cc(=O)c4c(O)cc(OC5OC(CO)C(O)C(O)C5O)cc4o3)cc2)C(O)C(O)C1O (centres undefined) | 9
